“And” between values parts separate entries of the source, which are not always exact repeats. Identical values can stand only once. The panel holds about 83,000 compounds, 20% with a hit somewhere; the sample as a whole holds those more often.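 The endpoint reported here, percent growth, reads 100 for growth as untreated, 0 for no net growth and -100 for all cells dead.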 The source made the active and inactive calls. Rule for the calls: active = growth percent below 10; inactive = the rest.

This assay has as its system MDA-MB-468 breast. The assay is described as follows: NCI-60 one-dose screen, 48 h (100 = growth as untreated, 0 = no growth, -100 = all killed). To be noted: 10 µM unless noted.
On to `COc1ccc(-c2nn(-c3ccccc3)cc2/C=C/C(=O)c2ccc(NC(=O)CCCCCCC(=O)NO)cc2)cc1`, for which the growth was 92.8% (inactive).

Take `O=C(O)c1ccc(NCc2cn(-c3ccc(C(F)(F)F)cc3)nc2-c2ccc(C(=O)O)cc2)cc1`: the growth was 123% (inactive).

Turning to `Oc1[nH]c2ccc(Cl)cc2c1N=Nc1nc(N=Nc2c(O)[nH]c3ccc(Cl)cc23)nc(N2CCOCC2)n1`, the growth was 23.6% (inactive).

In the case of `C=CC(=O)OCCCCCCCC`, the growth is 106% (inactive).

With `C=C1C(=O)O[C@H]2[C@H]1CC/C(CNC(=O)CCc1ccc(OC)cc1)=C\CC[C@@]1(C)O[C@@H]21`, the growth is 32.1% (inactive).

As for `CC(C)=CC/C=C(/C)[C@H]1CC[C@]2(C)[C@@H]1CC[C@@H]1[C@@]3(C)CCCNC(C)(C)[C@@H]3CC[C@]12C`, the growth is -50.1% [100 µM] (active).

Consider `COc1cc(C2CC(c3cccc(Nc4ccnc5cc(Cl)ccc45)c3)=NN2C=O)cc(OC)c1OC` (centres undefined), for which the growth was -37.1% (active).

`C#CCOc1ccc2ncnc(Nc3ccc(NC(=O)C=C)cc3)c2c1`: the growth was -22.3% (active).

On to `CCOC(=O)C(N)Cc1cc(I)c(O)c(I)c1` (centres undefined), for which the growth was 101% (inactive) and 113% (inactive).

In the case of `COc1ccc(Nc2ncc(I)c(NCCCNC(=O)C3CCC3)n2)cc1`, the growth was -14.9% (active).

Consider `CC(=O)C(C(C)=O)C(c1ccccc1)C(C(C)=O)C(C)=O`, for which the growth is 98.6% (inactive).

On to `N#Cc1c(-c2ccc(O)cc2)c2c(N)nn(-c3ccccc3)c2[nH]c1=O`, for which the growth was 111% (inactive).

Turning to `c1ccc2c(c1)oc1c3c(ccc12)NCCC3`, the growth is -51.5% (active).

In the case of `CC(C)(C)c1ccc(O)c(Cc2cc(C(C)(C)C)ccc2O)c1`, the growth was 119% (inactive).

Regarding `COc1ccc(\C=N/N=C(N)/C(N)=N\N=C/c2ccc(OC)cc2)cc1`, the growth is 95.7% (inactive).

Consider `CCN1CCN(CCC(=O)Nc2cccc(-n3cc(-c4ccncc4)c(-c4ccc(Cl)c(OC)c4)n3)c2)CC1`, for which the growth is -2.3% (active).

As to `NNCCc1ccc(NC(=O)CCCc2ccc(C(=O)Nc3ccccc3N)cc2)cc1`, the growth was 72.9% (inactive).

Turning to `COc1cc(NCC(=O)Nc2cc(Nc3ccc(C)cc3)ncn2)c(Cl)c(OC)c1Cl`, the growth is 105% (inactive).

On to `CN(C)c1ccc2oc(=O)c3ccccc3c2c1`, for which the growth was 78.3% (inactive).

Take `C[C@]12CC[C@@H]3c4cc(OC(F)F)c(O)cc4CC[C@H]3[C@@H]1CC[C@@H]2OS(N)(=O)=O`: the growth is -18.9% (active).

In the case of `COc1ccc(C(=O)/C=C/c2ccc(/C=C/c3cc(OC)c(OC)c(OC)c3)cc2)cc1`, the growth was 51.9% (inactive).

Turning to `N#Cc1nc(-c2ccccc2)oc1S(=O)(=O)N1CCN(CCc2ccccn2)CC1`, the growth is 25.7% (inactive).

As for `Cc1c(C(=O)O[C@H]2[C@@H]3[C@H](C)CC[C@H]3[C@]3(C)O[C@@]2(C2CCCCC2)C[C@H]3OC(=O)CO)ccc2ccccc12`, the growth is 22.5% (inactive).

Take `CN(C)CCCOc1c2ccc(Cl)cc2nc2c1oc1ccc(Cl)cc12`: the growth is -48% (active).

For the compound `CCCCCCCCCCCC[S+](C)CC(=O)[O-]` (centres undefined), the growth was -53.1% (active).

Regarding `CN(C)c1ccc2cc(-c3nc4ccccc4s3)c(N)nc2c1`, the growth was 56.9% (inactive).

`C[C@@H]1O[C@@H](O[C@H]2[C@@H](OC(=O)[C@]34CCC(C)(C)C[C@H]3C3=CC[C@@H]5[C@@]6(C)C[C@H](O)[C@H](O[C@@H]7O[C@H](CO)[C@@H](O)[C@H](O)[C@H]7O)[C@@](C)(CO)[C@@H]6CC[C@@]5(C)[C@]3(C)C[C@H]4O)OC[C@@H](O)[C@@H]2O)[C@H](O)[C@H](O[C@@H]2OC[C@@H](O)[C@H](O[C@@H]3OC[C@](O)(CO)[C@H]3O[C@@H]3OC[C@@H](O)[C@H](O)[C@H]3O)[C@H]2O)[C@H]1O[C@@H]1OC[C@](O)(CO)[C@H]1O`: the growth was -24.2% (active).

As for `COc1cccc(NC(=O)c2c(-c3ccccc3)c(-c3ccccc3)n[nH]c2=O)c1`, the growth is 92.4% (inactive).

With `NCCSSC/C=C\CSSCCN`, the growth is 94.6% (inactive).

In the case of `N#CC1=C2NCCCNc3oc(nc3C#N)Cc3ccccc3CC(=N1)O2`, the growth was 75.1% (inactive).

Regarding `CCN1C(=O)N(CC)C2Nn3c(s/c(=C\c4cccc(F)c4)c3=O)=NC21` (centres undefined), the growth is 17.8% (inactive).

Regarding `CCC1=C[C@]2(C3CC(=O)N(c4ccccc4)C3=O)CC(C(C)(C)C)C[C@@H]2[C@@H]2C(=O)N(c3ccccc3)C(=O)[C@H]12` (some centres undefined), the growth was 90.2% (inactive).

With `CCOc1cccc(/C=N/NC(=O)c2ccccc2Nc2ccnc(C(F)(F)F)c2)c1O`, the growth is -23.6% (active).

`ClC1=C(Cl)C(Cl)=C(Cl)C1=Cc1ccccc1`: the growth is -80.7% (active).

For `Clc1ccc(N2CCN(CCCN3CCN(c4cccc(Cl)c4)CC3)CC2)cc1`, the growth was 23.5% (inactive).

In the case of `CCN(CCO)CCCOc1ccc2c(Nc3cc(CC(=O)Nc4cccc(F)c4)[nH]n3)ncnc2c1`, the growth is 36.7% (inactive).

`O=C(Nc1cccc(NC(=O)Nc2cc(C(F)(F)F)ccc2Cl)c1)Nc1cc(C(F)(F)F)ccc1Cl`: the growth is -8.33% (active).

For `NC(=S)N/N=C(/c1cccs1)C1CC1`, the growth is 37.4% (inactive).

With `CCOC(=O)c1ccc(Nc2sc(C(=O)c3ccc(Br)cc3)c(N)c2C#N)cc1`, the growth was 1.55% (active).

Source of the values: PubChem BioAssay (NCI).
